Bioassay records (PubChem BioAssay)
AI-2 QS mod = Vibrio harveyi AI-2 quorum sensing modulators, primary screen, JMH597 strain, luminescence/OD600 ratio; Vibrio harveyi JMH597 AI-2 luminescence/OD600 ratio, 9 h; hits give low values; strain lacks LuxN and CqsS sensors; 0 = neutral-control median; activity change, % at 7.5 µM; 0.4% of 300,000 active; in the data active means activity change below about -75%, passing the limit was not always enough;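 further: luminescence divided by OD600 gain over 9 h not by final OD600 alone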
FXN GAA850 act = FXN promoter activators, primary screen, cell-based, luciferase luminescence, HEK293 lucGAA850. activation, % at 6 µM. HEK293 lucGAA850 FXN promoter luciferase reporter, 24 h; percent of 10 µM SAHA response. 0.56% of 360,000 active;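 active means activation above the average of all compounds screened plus 3 SD, cutoff fixed separately per campaign, cut at about 7.5% in these data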;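 further: 0% = DMSO wells and 100% = 10 µM SAHA wells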
HSF1 inh = HSF1 inhibitors in luciferase reporter cells, primary screen, cell-based, NIH3T3, luminescence. NIH3T3-HGL HSE-luciferase, MG132-induced, luminescence 8 h; hits give low values. activity change, negative = inhibition, % at 7.5 µM (by protocol). 0.77% of 300,000 active. AID 2098, 2009;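 active means more than half of replicate wells show activity change below -50%, luminescence cut by over half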;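 further: luciferase reports HSF-1 transcriptional activity via heat shock element; 0% = median of DMSO wells and -100% = zero luminescence signal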
HSP90 refold inh = HSP90 inhibitors, primary screen, cell lysate, luminescence; Heat shock protein HSP 90 (rabbit reticulocyte lysate; luciferase refolding); Rabbit reticulocyte lysate, luciferase refolding luminescence, 3 h; inhibition, % at 5.6 µM; 0.91% of 290,000 active; AID 1789, 2009;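 active means inhibition above the screen-wide mean plus 3 SD, computed separately per campaign, cut at about 16% in these data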;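 further: 0% = DMSO wells and 100% = 60 µM geldanamycin wells; inhibitors lower the luminescence because luciferase stays unfolded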
SMARCA2 act = SMARCA2 (BRM) function activators, primary screen, cell-based, luminescence, high throughput; MG213 cells, MMTV-luciferase reporter, dexamethasone, overnight; AID 652017, 2013; 1% of 370,000 active; activation, % at 9.1 µM; in the data active means activation above about 7.8%;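 further: 0% = vehicle wells and 100% = reference activator wells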
PG9 binder = binders of HIV-1 gp120 antibody PG9, primary screen, biochemical, TR-FRET | 0.43% of 360,000 active | TR-FRET gp120-PG9 antibody binding | HIV-1 gp120 / PG9 antibody interaction | inhibition, % at 6.7 µM; in the data active means inhibition above about 8.5%
SMARCA2 conf = SMARCA2 (BRM) function activators, confirmation, cell-based, luminescence, triplicate; shares compounds with SMARCA2 act; MG213 cells, MMTV-luciferase with dexamethasone, overnight; MG213 cells expressing E1A, Rb sequestered; DMSO wells 0%, reference activator 100%; activation, % at 9.1 µM; 30% of 3,500 active;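 active means activation above its plate's cutoff, the mean activation of tested wells plus 3 SD, cut at about 7.9% in these data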
GAL4-VP16 Luc = GAL4-VP16 luciferase reporter activation, counter-screen for SMARCA2 (BRM) activator project, cell-based, pG5luc, luminescence, high throughput; activation, % at 9.1 µM; AID 686939, 2013; 41% of 3,500 active; HEK293 GAL4-VP16 pG5luc reporter; scaled: DMSO wells 0%, SAHA wells 100%; shares compounds with SMARCA2 act;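 active means activation above the solvent-only control well mean plus 3 SD, averaged across control plates, cut at about 5.2% in these data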
The depositor's hits bear a star; . = no result given; ! = not confirmed by another sample. Most compounds without a hit are left out; they make up all but 3.4% or so of the library.

SMILES	AI-2 QS mod	FXN GAA850 act	HSF1 inh	HSP90 refold inh	SMARCA2 act	PG9 binder	SMARCA2 conf	GAL4-VP16 Luc
Nc1ccccc1/C=C/c1ccccc1N	.	4.6	.	.	9.9*	-3.5	14.1*	10.4*
CCOC(=O)c1cnc2c(C(=O)OC)cccc2c1NCc1ccco1	7.6	2.3	.	5.7	8.0*	0.0	7.3	0.8
CNc1nnc(-c2cc3ccccc3oc2=O)s1	22.3	4.0	28.0	-5.5	8.3*	-0.7	12.6*	14.3*
CC/S(=N\S(=O)(=O)c1ccc(C)cc1)c1ccccc1 (configuration not stated)	29.3	0.5	.	0.1	8.1*	-3.7	-3.7	-1.3
CC(=Nc1ccc(Cl)cc1N)c1c(O)cc(C)oc1=O	.	.	.	.	9.0*	-1.7	5.4	15.0*
Cc1ccc(C(=O)OCc2cc(=O)n3c(C)csc3n2)s1	.	2.3	.	.	8.8*	1.2	7.8	1.4
CC(C)CCOP(=O)(c1ccc(N(C)C)cc1)C(Nc1ccccc1)c1ccc(N(C)C)cc1 (configuration not stated)	19.0	-0.2	.	-0.6	-2.8	-1.1	.	.
O=C1NC(c2ccc(Br)cc2)=N/C1=C/c1ccco1	20.9	4.9	17.1	-1.6	8.1*	-2.4	7.7	10.7*
COc1ccc(Nc2nc(-c3ccc(OC)cc3)c(CCC(=O)O)s2)cc1	-2.1	4.3	-2.0	-1.7	-3.8	-5.1	.	.
O=C(Cc1ccccc1[N+](=O)[O-])c1ccc2c(c1)OCO2	.	3.5	.	.	11.2*	-0.2	3.6	3.0
CCOC(=O)c1c(NC(C)=O)sc2c(OCC(O)CNC(C)(C)C)c(Br)ccc12 (configuration not stated)	-3.3	2.6	-38.2	5.9	11.2*	-1.1	8.7*	2.1
Cc1ccc(S(=O)(=O)/N=S(/C)c2ccccc2)cc1 (configuration not stated)	10.0	1.1	5.1	2.2	-1.9	-0.6	.	.
CCCCC1O[C@@H](C)[C@@H]2CN3CCc4c([nH]c5ccccc45)[C@@H]3C[C@@H]2N1C (some centres not stated)	.	.	.	.	-1.2	-1.2	.	.
CCCCn1c(NC(=O)c2ccc(F)cc2)c(C#N)c2nc3ccccc3nc21	-29.2	.	3.1	.	.	.	.	.
O=C(O/N=C1\CCCc2ccccc21)c1ccc(F)cc1	10.9	2.4	9.9	3.1	9.7*	-2.3	4.6	-1.2
COc1cccc(-c2nc(N3CCN(C)CC3)c3ccccc3n2)c1O	17.2	4.6	-1.2	0.6	18.7*	-2.2	18.9*	3.2
Cc1cccc(OCC(O)Cn2c(=N)n(Cc3ccccc3)c3ccccc32)c1 (configuration not stated)	24.4	-2.7	-5.5	3.1	-5.9	0.2	.	.
CC(=O)Nc1ccc(C(=O)OCCC(C)C)cc1	-48.7	-1.6	11.9	-1.7	8.9*	-1.0	2.5	3.5
COc1ccc(/C=N/Nc2nccnc2Cl)cc1	-0.9	0.3	-6.8	7.3	8.7*	0.1	4.6	11.5*
O=C(N=C1c2ccccc2CN1c1ccccc1)c1cccc([N+](=O)[O-])c1	10.2	1.7	-0.2	0.1	4.0	1.0	.	.
Cn1c(=O)cc(SCC(=O)NCCC2=CCCCC2)c2ccc(Cl)cc21	29.2	3.0	-3.2	0.0	8.3*	-1.2	4.6	2.1
Oc1ccccc1C=NN1CCN(Cc2ccccc2)CC1	.	.	.	.	0.6	.	.	.
Cc1n[nH]c(=S)n1/N=C/c1cccc(OCc2ccccc2)c1	26.2	0.8	0.9	4.9	8.6*	-2.1	-1.0	1.7
Cc1onc(-c2c(Cl)cccc2Cl)c1C(=O)Nc1c(C)n(C)n(-c2ccccc2)c1=O	12.1	-0.6	-6.1	-1.4	-0.3	1.3	.	.
O=C(N/N=C/c1cccnc1)c1ccco1	-7.0	2.9	1.5	1.4	10.3*	-3.4	3.5	2.4
SMILES	AI-2 QS mod	FXN GAA850 act	HSF1 inh	HSP90 refold inh	SMARCA2 act	PG9 binder	SMARCA2 conf	GAL4-VP16 Luc
COCCNC(=S)Nc1ccc(N2CCOCC2)c(S(=O)(=O)Nc2ccccc2OC)c1	.	0.5	.	.	15.9*	0.4	6.5	-0.8
Cc1cc(C)nc(N/N=C/C2=C(N3CCOCC3)C(=C\c3ccc(Cl)cc3)/CC2)n1	38.4	2.9	12.7	1.8	-3.2	-1.0	.	.
CCOC(=O)CNC(=O)CSc1nnc(-c2cccs2)o1	.	.	.	.	-5.1	.	.	.
COc1ccc(C(=O)NCC2(c3ccc(OC)c(OC)c3)CCCC2)cc1OC	.	-2.5	.	.	8.9*	-1.8	-0.8	-0.6
CN1CCN(C(=S)NC(=O)/C=C/c2ccccc2Cl)CC1	11.8	3.8	5.0	2.5	0.8	-2.6	.	.
COc1ccc(C(=O)N/N=C/c2cccnc2)cc1	-1.0	2.6	-7.3	4.3	10.9*	-1.1	3.5	1.6
O=C(N/N=C/C(Cl)=C/c1ccccc1)c1ccccc1F	8.2	3.1	32.7	-5.2	6.0	0.7	.	.
Cc1ccc(Cc2c(-c3ccc(F)cc3)nc3cc(C)ccn23)cc1	.	7.2	.	.	3.1	0.4	.	.
Cc1ccccc1C(=O)N[C@@H](CC(C)C)C(=O)N1CCC[C@H]1C(=O)NCc1ccccc1	.	.	.	.	-1.8	-1.1	.	.
CC(SCc1cc(=O)n2c([nH]c3ccccc32)c1C#N)C(=O)O (configuration not stated)	7.9	-1.2	0.0	2.3	10.9*	-1.3	0.1	-0.2
Oc1ccc(Cc2ccccc2)c2cccnc12	.	-1.2	.	.	-3.6	-1.8	.	.
C#CCNC(=O)C[C@H]1C(=O)N(Cc2ccc(OC)cc2)C2=CCCC[C@@]21C(=O)OCC	.	.	.	.	-3.6	.	.	.
COc1ccccc1C(=O)Nc1nnc(SCC(=O)NCc2ccco2)s1	14.1	2.3	16.2	13.4	.	.	.	.
COc1ccc(/C(O)=C2/C(=O)C(=O)N(c3ccccn3)C2c2ccc(F)cc2)cc1 (configuration not stated)	6.0	3.7	13.7	3.3	11.3*	5.2	1.0	2.1
